Test results taken from PubChem BioAssay.
The source made the active and inactive calls.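 The calls were made as follows: active = mean z-score across replicates of 1.96 or higher in either the MELAS or the Rieske mutant cell line; inactive = the rest.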

Assay: MELAS cybrid and Rieske KO viability enhancers – cell-based, MELAS cybrids, Rieske KO mouse fibroblasts, CellTiter-Glo, primary screen (AID 1508586);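 also: test concentration not given here; z relative to plate mean and SD of compound and empty wells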
Conditions: MELAS cybrid survival, low glucose, CellTiter-Glo 48 h; stronger effect = higher value

Compound | z-score
COc1ccc(CN2C[C@@H](CN3CCOCC3)C[C@@H](C(=O)NCC3CCCO3)C2)cc1OC (some centres undefined) | 0.0226 (inactive)
O=C(c1nn(Cc2ccncc2)c2c1CN(Cc1ccsc1)CC2)N1CCCC1 | -0.1 (inactive)
Cc1onc(-c2ccccc2)c1C(=O)N1CC(=O)N(Cc2ccccc2)CC(OCC2CC2)C1 (centres undefined) | 0.442 (inactive)
COc1ccc(C[C@@H]2NC(=O)[C@H]3CN(C(=O)Oc4ccc(Cl)cc4)CCN3C2=O)cc1 | -0.205 (inactive)
CC(C)CNC(=O)[C@@H]1C[C@H](CN2CCOCC2)CN(Cc2nccn2C)C1 | 0.0237 (inactive)

Same assay, conditions: Rieske KO mouse fibroblast survival, low glucose, CellTiter-Glo 72 h

Compound | z-score
CCCCNC(=O)[C@@H]1C[C@H](CN2CCOCC2)CN(CCc2ccccc2)C1 | -0.178
Cc1ccc(S(=O)(=O)N2CCN3C(=O)[C@H](Cc4ccc(Cl)cc4)NC(=O)[C@H]3C2)cc1 | -0.392
CC(C)N1C(=O)N(C)C2(CCN(Cc3ccc4c(c3)Cc3ccccc3-4)CC2)C1=O | -0.55
Cc1ccc(-c2cc(C(=O)N3CCSCC3)cc(S(=O)(=O)N3CCOCC3)c2)s1 | -0.0192
CC(C)C[C@@H]1NC(=O)[C@H]2CN(S(=O)(=O)c3cccc4ccccc34)CCN2C1=O | -0.159
CNS(=O)(=O)c1cc(NCc2cnc(C)[nH]2)cc(C(=O)Nc2ccc3c(c2)CCC3)c1 | -0.751
Cc1cc(-c2cc3c(n(C)c2=O)CCN(Cc2c(C)nc4sccn24)C3)ccc1F | 0.11
Cc1csc(-c2cc(C(=O)NCCN3CCCCC3)cc(S(=O)(=O)N3CCOCC3)c2)c1 | -0.233
CCN1CCN(C(=O)c2cc(-c3cc(C)cs3)cc(S(=O)(=O)N3CCOCC3)c2)CC1 | -0.432
COCCN1C(=O)N(C)C(=O)C12CCN(Cc1cnc(-c3ccccc3)s1)CC2 | -0.895
O=C(NCC1CCCO1)[C@@H]1C[C@H](CN2CCOCC2)CN(Cc2ccc3ccccc3c2)C1 (some centres undefined) | -0.753
CC(C)C[C@H]1C(=O)N2CCN(Cc3cnn(-c4ccccc4)c3)C[C@@H]2C(=O)N1C | -0.165
CCOC(=O)c1nn(CCC(F)(F)F)c2c1CN(C(=O)c1ccco1)CC2 | -0.531
CCCCNC(=O)[C@@H]1C[C@H](CN2CCOCC2)CN(Cc2ccc3ccccc3c2)C1 | 0.627
CCc1nc(CNc2cc(C(=O)N[C@H](C)c3ccc(OC)cc3)cc(S(=O)(=O)N(C)C)c2)c(C)[nH]1 | -0.167
CCc1nc(CNc2cc(C(=O)Nc3ccc4c(c3)CCC4)cc(S(=O)(=O)NC)c2)c(C)[nH]1 | -0.343
CN(C)c1ccc(/C=C/CN2CC(=O)N(CCCN3CCCC3=O)CC(O)C2)cc1 (centres undefined) | -0.286
Cc1ccc(Cl)cc1NC(=O)N[C@H]1C[C@H]2C(=O)N[C@H](C(C)C)C(=O)N2C1 | 0.0408
COC1CN(Cc2cn(C)c3ccccc23)CC(=O)N(Cc2ccccc2)C1 (centres undefined) | -0.0158
CN(C)c1ncc(CN2CCc3c(cc(Cc4ccccc4)c(=O)n3Cc3ccc(F)cc3)C2)s1 | 0.0943

Compound | z-score
COc1ccc(CN2C[C@@H](COc3cccc(C(F)(F)F)c3)C[C@@H](C(=O)NCC(C)C)C2)cc1OC | 0.0165
Cc1noc(C)c1CC(=O)N1CCc2c(c(C(=O)N3CCOCC3)nn2CCCc2ccccc2)C1 | -0.571
CC(C)/C=C/CNc1cc(C(=O)NCc2cn3ccccc3n2)cc(S(=O)(=O)NC(C)C)c1 | -0.726
O=C1N[C@@H](COCc2ccccc2)C(=O)N2C[C@@H](NCc3cnn(-c4cccc(F)c4)c3)C[C@@H]12 | -0.436
Cc1csc(-c2cc(C(=O)NCCC3CCCN3C)cc(S(=O)(=O)N3CCOCC3)c2)c1 (centres undefined) | -0.54
COc1ccccc1C(=O)N1CCN2C(=O)[C@H](CCCCN)NC(=O)[C@H]2C1 | -0.574
Cc1ccn2cc(C(=O)N3CCc4c(cc(-c5ccc(OC(F)(F)F)cc5)c(=O)n4C)C3)nc2c1 | -0.543
Cn1c2c(cc(-c3ccc(OC(F)(F)F)cc3)c1=O)CN(C(=O)C1CC(=O)c3ccccc31)CC2 (centres undefined) | 0.643
O=C1N[C@H](CO)C(=O)N2CCN(C(=O)c3ccc(F)cc3)C[C@H]12 | -0.948
CC(C)N1CC(OCc2ccc(F)cc2)CN(C(=O)c2ccc(C#CC(C)(C)O)o2)CC1=O (centres undefined) | -0.177
CN(C)C(=O)c1nn(Cc2ccccc2)c2c1CN(C(=O)C1CC(=O)Nc3ccccc31)CC2 (centres undefined) | -0.253
COc1ccc(CNC(=O)c2cc(NCc3nc[nH]c3C)cc(S(=O)(=O)N3CCCC3)c2)cc1 | -0.812
Cc1ccc(-c2cc(C(=O)N3CCC[C@H]3CO)cc(S(=O)(=O)N3CCOCC3)c2)s1 | 1.18
Cc1csc(-c2cc(C(=O)NCCCN3CCOCC3)cc(S(=O)(=O)N3CCOCC3)c2)c1 | 0.151
COc1ccc(CN2C[C@@H](CN3CCOCC3)C[C@@H](C(=O)NCC3CCCO3)C2)cc1OC (some centres undefined) | 0.461
O=C(c1nn(Cc2ccncc2)c2c1CN(Cc1ccsc1)CC2)N1CCCC1 | 0.631
Cc1onc(-c2ccccc2)c1C(=O)N1CC(=O)N(Cc2ccccc2)CC(OCC2CC2)C1 (centres undefined) | -0.273
COc1ccc(C[C@@H]2NC(=O)[C@H]3CN(C(=O)Oc4ccc(Cl)cc4)CCN3C2=O)cc1 | 0.551
CC(C)CNC(=O)[C@@H]1C[C@H](CN2CCOCC2)CN(Cc2nccn2C)C1 | 0.267
